# Where “and” joins values, the source holds several entries; their conditions need not be identical. Identical values can stand only once.
# Experiment: compound effects on multiple myeloma cell viability – MM1S, calcein-AM fluorescence, 48 h, basal, profiling panel (AID 1165); also: test concentration not given here
# Settings: higher = more signal
row,SMILES,z-score
1,CC(=O)OC[C@H]1O[C@H](C#CC(C)(C)C)C=C[C@@H]1OC(C)=O,-3.02
2,COc1ccc(O[C@H]2C=C[C@@H](c3ccccc3)O[C@@H]2COC(=O)CCC(C)=NO[C@H](C)c2cn([C@H](CO)Cc3ccccc3)nn2)cc1,-0.764 and -2.3
3,CCCC[C@@H]1CN2[C@H](c3ccc(Br)cc3)[C@@H](C)CC[C@H]2C(=O)O1,-1.36 and -0.797
4,CC(CO)N1C(=O)[C@@H]2C3C(=O)OCCC=C[C@H]3OC23C=CCN(C(C)(C)C)C(=O)[C@@H]13 (stereo not given in full),-0.388 and 0.885
5,C=CCN(C(=O)C1N(CCOCCO)C(=O)C2C(C(=O)O)C3C=CC21O3)C(C)(C)C (stereo not given),1.01 and 0.916
6,C[C@@H](ON=C1[C@H]2CCn3c(=O)n(-c4ccccc4)c(=O)n3[C@H]2[C@H](O)[C@@H]2O[C@H]12)c1cn([C@H](CO)Cc2ccccc2)nn1,-0.463
7,CO[C@H]1COC(=O)CC=C[C@H](C)[C@H](OC)COC(=O)[C@@H](C)COC(=O)CC=C[C@@H]1C,0.183 and 0.0455
8,COC(=O)[C@H](C)NC(=O)CCC1CC(OC(=O)NCCc2ccc(F)cc2)CC2(CCCC(COC(=O)NCCCN3CCCC3=O)O2)O1 (stereo not given in full),-0.901
9,CCOC(=O)[C@@H]1CC2O[C@]23C[C@@H]1C(=O)N1CCC[C@@H]1[C@H]3O[Si](C)(C)C(C)(C)C (stereo not given in full),0.0049 and -3.22
10,C[C@@H]1CC[C@H]2C(=O)O[C@H](CN=[N+]=[N-])CN2[C@H]1c1ccc(Br)cc1,-3.4 and -0.0115
11,O=c1n(-c2ccccc2)c(=O)n2n1CC[C@@H]1C(=NOC[C@@H](O)COCc3ccco3)[C@H]3O[C@H]3[C@@H](O)[C@@H]12,0.256 and -0.207
12,C=C(C)C(=O)OC[C@@H]1CN2[C@@H](CC[C@@H](C)[C@@H]2c2ccc(Br)cc2)C(=O)O1,0.419
13,CCCNC(=O)OC[C@H]1O[C@H](CCON=C(C)CCC(=O)OC[C@H]2O[C@H](C#Cc3ccccc3)C=C[C@@H]2Oc2ccc(C)cc2)C=C[C@@H]1Oc1ccc(OC)cc1,-0.321
14,C=C[C@@H](OC)[C@H](O)c1ccc(O)c(F)c1,0.204 and 0.115
15,COCn1c2ccccc2c2nnc(C(C)=O)nc21,-0.32 and -0.151
16,CC[C@@H]1C(Sc2ccccc2)C(C(=O)O)[C@H](c2ccc(C)cc2)N1S(=O)(=O)c1ccc(C)cc1 (stereo not given in full),0.702 and 1.11
17,C=CCN(C(=O)C(c1cccs1)N(C(=O)/C=C\C(=O)O)c1c(Cl)cccc1CO)c1ccc(OC)cc1 (stereo not given),1.51 and -0.996
18,CO[C@@H]1COC(=O)[C@H](Cc2ccccc2)NC(=O)CC=C[C@@H](C)[C@H](OC)COC(=O)[C@@H](C)NC(=O)CC=C[C@H]1C,0.144 and 0.329
19,CCOC(=O)[C@@H]1CC=C2CC1C(=O)N1CCC[C@@H]1[C@H]2O[Si](C)(C)C(C)(C)C (stereo not given in full),-0.204 and -0.227
20,C[C@@H](c1ccccc1)N1C(=O)[C@H]2[C@H]3[C@H](O)[C@H](O)CC(=O)[C@@H]3CC[C@H]2C1=O,0.288

row,SMILES,z-score
1,C[C@@H]1CC[C@H]2C(=O)NC[C@@H](O)CN2[C@H]1c1ccc(Br)cc1,0.211 and -0.52
2,CC(C)[Si]1(C(C)C)OCc2cc(CCCc3cc4c(c(CCc5ccccc5)n3)[Si](C(C)C)(C(C)C)OC4)nc(CCc3ccccc3)c21,-1.66 and 0.326
3,Cc1cc2c(nc1C)CCCN2CC(C)ON=C[C@@H](C)[C@H](OCc1ccccc1)C(C)C (stereo not given in full),-1.24
4,C=CCN(C(=O)C(c1cccs1)N(C(=O)/C=C\C(=O)O)c1ccc(CCO)cc1)C(C)(C)C (stereo not given),-1.18 and 0.821
5,C=C[C@@H](OC)[C@H](O)c1ccc(OCCO)cc1,0.663 and 0.916
6,C=CCN(C(=O)C(c1cccs1)N(CCOCCO)C(=O)/C=C\C(=O)O)c1ccc(OC)cc1 (stereo not given),1.3 and 1.57
7,C=C[C@@H](C)[C@H](O)c1ccc(O)c2ccccc12,-2.66 and -2.63
8,C[C@@H]1CN2[C@@H](CC[C@@H](C)[C@@H]2c2ccc(Br)cc2)C(=O)O1,0.248 and 0.391
9,C=CCN(C(=O)C1N(c2ccc(CCO)cc2)C(=O)C2C(C(=O)O)C3C=CC21O3)c1ccc(OC)cc1 (stereo not given),1.02 and 1.1
10,C=C[C@H](C)[C@@H](O)c1ccc(OCCO)cc1,0.529 and -0.301
11,C=CCN(C(=O)C(c1cccs1)N(CCOCCO)C(=O)/C=C\C(=O)O)C(C)(C)C (stereo not given),1.62 and 0.903
12,COC(=O)C1=C(C)N(Cc2ccccc2)[C@]23O[C@](C(=O)OC)(C(=O)N2[C@@H]1c1ccccc1)[C@@H](c1ccccc1)[C@@H]3C(=O)c1ccccc1,0.54 and 0.391
13,C=CCN(CCCC)C(=O)C1N(C(C)(C)CO)C(=O)C2C(C(=O)O)C3C=CC21O3 (stereo not given),1.09 and -0.12
14,Cc1ccc(S(=O)(=O)N[C@H]2COC(=O)[C@@H](C)COC(=O)[C@H](C)NC(=O)CC=C[C@H]2C)cc1,0.143
15,Cc1ccc(S(=O)(=O)OC[C@@H]2CN3[C@@H](CC[C@@H](C)[C@@H]3c3ccc(Br)cc3)C(=O)O2)cc1,-0.644 and 0.185
16,COC(=O)C1=C(C)N(Cc2ccccc2)C2=C(C(=O)c3ccccc3)[C@H](c3ccccc3)[C@@](O)(C(=O)OC)C(=O)N2[C@@H]1c1ccccc1,-0.317 and 0.332
17,C=CCN(Cc1ccccc1)C(=O)C(c1cccs1)N(C(=O)/C=C\C(=O)O)c1ccc(CCO)cc1 (stereo not given),1.49 and 1.81
18,CCOC(=O)[C@H](Cc1ccccc1)NC(=O)CCC1CC(OC(=O)NCc2cccc3ccccc23)CC2(CCCC(COC(=O)NCCCN3CCCC3=O)O2)O1 (stereo not given in full),-0.0157
19,COC(=O)c1c2oc(c1C(=O)OC)C(=O)N[C@@H](Cc1ccccc1)Cn1cc(nn1)C1(CCCCC1)NC(=O)N[C@H](CO)CC2,0.434 and -0.392
20,C=CCN(CCCCC)C(=O)C1N(c2ccc(CCO)cc2)C(=O)C2C(C(=O)O)C3C=CC21O3 (stereo not given),0.867 and 0.199

# — PubChem BioAssay
